Measured values as given in PubChem BioAssay (NCATS).
Records with an inconclusive call do not appear. Activity calls are given as the source filed them. Unless noted, calls follow the shape of the full dose curve.

Tests used:
[1] = target: Alpha-galactosidase (Coffea arabica) (UniProt Q42656); experiment: Counterscreen for Glucocerebrosidase Inhibitors: qHTS Assay for Coffee Bean alpha-Galactosidase at pH 4.5 (AID 957; active = well fitted curve in the direction sought with a large enough effect; an effect the other way counts as inactive or inconclusive;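 also: series mostly up to about 77 µM; plate controls were enzyme alone for no effect and no enzyme for full effect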)
Sequence of Alpha-galactosidase (Coffea arabica) (Q42656 whole entry, looked up): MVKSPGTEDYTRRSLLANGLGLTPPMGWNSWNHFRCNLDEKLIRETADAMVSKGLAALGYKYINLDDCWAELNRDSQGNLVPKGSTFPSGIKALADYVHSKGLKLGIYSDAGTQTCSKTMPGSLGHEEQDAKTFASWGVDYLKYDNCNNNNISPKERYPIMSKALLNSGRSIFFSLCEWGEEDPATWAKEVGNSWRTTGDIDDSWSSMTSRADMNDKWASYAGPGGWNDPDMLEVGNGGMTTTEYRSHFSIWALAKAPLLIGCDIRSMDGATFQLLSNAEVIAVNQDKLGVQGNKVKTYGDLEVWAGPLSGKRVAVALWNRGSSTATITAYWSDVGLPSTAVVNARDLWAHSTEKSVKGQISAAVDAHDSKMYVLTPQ
In short: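 Coffee bean enzyme (2 nM) with 80 uM 4-methylumbelliferyl alpha-D-galactopyranoside in 50 mM citric acid, 0.005% Tween-20, pH 4.5, 20 min at room temperature; compounds 0.7 nM–77 uM. Stopped at pH 10, fluorescence 365/440 nm; AC50 from Hill fits.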

[2] = Validation screen for inhibitors of Lassa infection (AID 463096); also: potency is read from the fitted curve at half-maximal effect
[3] = Inducers of the Endoplasmic Reticulum Stress Response (ERSR) in human glioma: Validation (AID 504836; active = well fitted curve in the direction sought with a large enough effect; an effect the other way counts as inactive or inconclusive; also: 0% is about no effect)
In short: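 Stably transfected U87-MG glioma cells carrying a GRP78-based luciferase sensor; 16 h compound incubation. Luminescence end-point read 10 min after Bright-Glo addition at room temperature.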

[4] = qHTS for Inhibitors of the Functional Ribonucleoprotein Complex (vRNP) of Lassa (LASV) Arenavirus: LASV Primary Screen - GLuc reporter signal (AID 1347082; calls by dose curve; tested in HEK293 reporter line; also: series mostly up to about 57 µM; % is scaled to controls: 0 for no effect and ±100 for the full control effect; nearly all actives have a fitted effect of over 60% in size)
[5] = qHTS for Inhibitors of the Functional Ribonucleoprotein Complex (vRNP) of Lassa (LASV) Arenavirus: Viability assay - alamar blue signal for LASV Primary Screen (AID 1347083; calls by dose curve; tested in HEK293 reporter line; also: series mostly up to about 57 µM; % is scaled to controls: 0 for no effect and ±100 for the full control effect; nearly all actives have a fitted effect of over 80% in size)
[6] = qHTS for Inhibitors of the Functional Ribonucleoprotein Complex (vRNP) of Lymphocytic Choriomeningitis Arenaviruses (LCMV): Viability assay - alamar blue signal for LCMV Primary Screen (AID 1347085; calls by dose curve; tested in HEK293 reporter line; also: series mostly up to about 57 µM; % is scaled to controls: 0 for no effect and ±100 for the full control effect; nearly all actives have a fitted effect of over 80% in size)
[7] = target: Nucleoprotein (Lymphocytic choriomeningitis virus (strain Armstrong)) (UniProt P09992); experiment: qHTS for Inhibitors of the Functional Ribonucleoprotein Complex (vRNP) of Lymphocytic Choriomeningitis Arenaviruses (LCMV): LCMV Primary Screen - GLuc reporter signal (AID 1347086); also: series mostly up to about 57 µM; % is scaled to controls: 0 for no effect and ±100 for the full control effect; nearly all actives have a fitted effect of over 70% in size
Sequence of Nucleoprotein (Lymphocytic choriomeningitis virus (strain Armstrong)) (P09992 whole entry, looked up): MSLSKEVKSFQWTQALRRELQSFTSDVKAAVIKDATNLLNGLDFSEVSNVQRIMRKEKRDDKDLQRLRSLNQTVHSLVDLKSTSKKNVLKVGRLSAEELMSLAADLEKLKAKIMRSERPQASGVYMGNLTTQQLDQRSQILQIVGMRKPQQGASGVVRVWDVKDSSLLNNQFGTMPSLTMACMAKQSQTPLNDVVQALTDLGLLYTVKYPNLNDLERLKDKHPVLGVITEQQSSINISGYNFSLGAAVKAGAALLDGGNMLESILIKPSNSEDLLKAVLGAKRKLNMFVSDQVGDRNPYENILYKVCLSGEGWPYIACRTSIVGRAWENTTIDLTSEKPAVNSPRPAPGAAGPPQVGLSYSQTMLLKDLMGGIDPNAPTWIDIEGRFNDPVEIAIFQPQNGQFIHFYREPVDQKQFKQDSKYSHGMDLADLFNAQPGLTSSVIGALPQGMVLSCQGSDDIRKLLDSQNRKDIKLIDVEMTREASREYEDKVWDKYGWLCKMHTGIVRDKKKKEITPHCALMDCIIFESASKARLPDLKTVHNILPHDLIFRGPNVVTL

[8] = target: Alpha-galactosidase (Coffea arabica) (UniProt Q42656); experiment: Counterscreen for Glucocerebrosidase Inhibitors: qHTS Assay for Coffee Bean alpha-Galactosidase at pH 5.9 (AID 998; active = well fitted curve in the direction sought with a large enough effect; an effect the other way counts as inactive or inconclusive;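 also: plate controls were uninhibited enzyme for no effect and no-enzyme basal signal for full effect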)
In short: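 Green coffee bean enzyme (2 nM) with 4-methylumbelliferyl alpha-D-galactopyranoside (80 uM) in 50 mM citric acid, 0.005% Tween-20, pH 5.9, 20 min at room temperature; compounds 0.7 nM–77 uM. Stopped at pH 10, fluorescence Ex365/Em440; Hill-fit AC50.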

[9] = target: Voltage-gated inwardly rectifying potassium channel KCNH2 (Homo sapiens) (UniProt Q12809); experiment: qHTS Assay for Small Molecule Inhibitors of the Human hERG Channel Activity (AID 588834; active = well fitted curve in the direction sought with a large enough effect; an effect the other way counts as inactive or inconclusive;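 also: lower thallium flux fluorescence means stronger hERG block; nearly all actives have a fitted effect of over 50% in size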; also: potency is read from the fitted curve at half-maximal effect)
Sequence of Voltage-gated inwardly rectifying potassium channel KCNH2 (Homo sapiens) (Q12809 whole entry, looked up): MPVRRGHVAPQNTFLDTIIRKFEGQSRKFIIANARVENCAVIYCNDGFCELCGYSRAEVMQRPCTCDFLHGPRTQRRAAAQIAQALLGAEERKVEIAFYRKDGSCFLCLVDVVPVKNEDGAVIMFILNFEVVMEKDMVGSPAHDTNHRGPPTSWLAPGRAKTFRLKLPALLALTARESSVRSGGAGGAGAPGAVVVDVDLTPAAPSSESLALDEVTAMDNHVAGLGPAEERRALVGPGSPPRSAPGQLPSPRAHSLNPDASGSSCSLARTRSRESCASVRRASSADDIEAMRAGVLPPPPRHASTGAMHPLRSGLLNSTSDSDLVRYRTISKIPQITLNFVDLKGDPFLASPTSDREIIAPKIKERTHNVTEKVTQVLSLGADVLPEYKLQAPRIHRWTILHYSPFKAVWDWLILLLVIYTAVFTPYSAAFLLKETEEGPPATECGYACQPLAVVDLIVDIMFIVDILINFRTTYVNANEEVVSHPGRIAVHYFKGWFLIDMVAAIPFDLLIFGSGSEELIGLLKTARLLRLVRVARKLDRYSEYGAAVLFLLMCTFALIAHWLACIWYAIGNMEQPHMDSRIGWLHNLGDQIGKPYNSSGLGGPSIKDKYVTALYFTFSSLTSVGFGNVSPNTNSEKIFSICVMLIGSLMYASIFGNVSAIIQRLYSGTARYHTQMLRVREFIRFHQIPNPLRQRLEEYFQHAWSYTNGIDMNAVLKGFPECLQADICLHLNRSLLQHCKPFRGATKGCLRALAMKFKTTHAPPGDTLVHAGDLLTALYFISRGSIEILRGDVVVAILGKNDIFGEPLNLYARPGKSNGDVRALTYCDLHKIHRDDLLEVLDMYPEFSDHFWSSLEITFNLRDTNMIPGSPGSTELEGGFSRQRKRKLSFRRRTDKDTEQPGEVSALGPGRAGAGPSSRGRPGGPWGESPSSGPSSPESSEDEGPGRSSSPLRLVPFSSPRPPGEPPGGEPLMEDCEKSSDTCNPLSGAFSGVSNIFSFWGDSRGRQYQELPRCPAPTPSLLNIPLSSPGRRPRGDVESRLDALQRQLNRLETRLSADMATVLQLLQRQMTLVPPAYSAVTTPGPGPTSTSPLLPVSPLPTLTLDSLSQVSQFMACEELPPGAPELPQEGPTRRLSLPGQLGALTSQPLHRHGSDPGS
In short: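 U2OS cells transduced with hERG via BacMam (MOI ~100), plated 2000/well, loaded with FluxOR thallium dye, compound ~10 min, then stimulation buffer; fluorescence decrease read kinetically; AC50 from Hill fits.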

[10] = target: Ubiquitin carboxyl-terminal hydrolase 1 (Homo sapiens) (UniProt O94782); experiment: Inhibitors of USP1/UAF1: Pilot qHTS (AID 504865; active = well fitted curve in the direction sought with a large enough effect; an effect the other way counts as inactive or inconclusive;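 also: rhodamine fluorescence freed from ubiquitin-rhodamine substrate followed over time; top concentration of the series differs between compounds; % is scaled to controls: 0 for no effect and ±100 for the full control effect; nearly all actives have a fitted effect of over 35% in size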)
Sequence of Ubiquitin carboxyl-terminal hydrolase 1 (Homo sapiens) (O94782 whole entry, looked up): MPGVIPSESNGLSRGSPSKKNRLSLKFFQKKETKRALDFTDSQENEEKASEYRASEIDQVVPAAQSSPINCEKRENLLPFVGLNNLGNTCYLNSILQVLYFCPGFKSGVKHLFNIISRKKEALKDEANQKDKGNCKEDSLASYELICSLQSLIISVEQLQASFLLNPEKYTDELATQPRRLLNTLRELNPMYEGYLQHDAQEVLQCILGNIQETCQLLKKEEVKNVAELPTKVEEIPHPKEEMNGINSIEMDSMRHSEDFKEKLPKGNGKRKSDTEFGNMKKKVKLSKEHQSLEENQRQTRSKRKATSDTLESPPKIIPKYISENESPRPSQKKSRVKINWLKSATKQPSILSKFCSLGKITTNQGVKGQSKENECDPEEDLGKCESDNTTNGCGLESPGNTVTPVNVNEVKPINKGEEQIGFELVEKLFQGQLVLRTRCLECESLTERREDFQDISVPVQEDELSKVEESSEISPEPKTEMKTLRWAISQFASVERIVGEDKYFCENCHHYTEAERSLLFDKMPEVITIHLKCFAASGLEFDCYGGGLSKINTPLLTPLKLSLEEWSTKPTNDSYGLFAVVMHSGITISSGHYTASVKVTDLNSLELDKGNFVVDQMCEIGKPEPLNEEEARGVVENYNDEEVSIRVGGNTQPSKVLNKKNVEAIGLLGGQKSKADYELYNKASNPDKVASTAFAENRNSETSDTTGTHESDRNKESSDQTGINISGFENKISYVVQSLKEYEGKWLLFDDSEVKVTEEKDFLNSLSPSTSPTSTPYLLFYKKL
In short: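 USP1/UAF1 complex (1nM) preincubated with compound 15 min at room temperature, then Ub-Rho substrate (150nM final) added. Fluorescence read kinetically at 480/540 nm, 6 reads every 60 seconds. Buffer: 50mM HEPES pH 7.8, 0.5mM EDTA, 0.1 mg/ml BSA, 1mM TCEP, 0.01% Tween-20.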

[11] = target: Bile acid receptor (Homo sapiens) (UniProt Q96RI1); experiment: qHTS assay for small molecule agonists of farnesoid X receptor signaling (AID 588527); settings: HEK293T FXR-UAS-bla, beta-lactamase ratio, 16 h; activation: hits give high values;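 also: series mostly up to about 77 µM; 0% = vehicle basal and 100% = reference agonist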
Sequence of Bile acid receptor (Homo sapiens) (Q96RI1 whole entry, looked up): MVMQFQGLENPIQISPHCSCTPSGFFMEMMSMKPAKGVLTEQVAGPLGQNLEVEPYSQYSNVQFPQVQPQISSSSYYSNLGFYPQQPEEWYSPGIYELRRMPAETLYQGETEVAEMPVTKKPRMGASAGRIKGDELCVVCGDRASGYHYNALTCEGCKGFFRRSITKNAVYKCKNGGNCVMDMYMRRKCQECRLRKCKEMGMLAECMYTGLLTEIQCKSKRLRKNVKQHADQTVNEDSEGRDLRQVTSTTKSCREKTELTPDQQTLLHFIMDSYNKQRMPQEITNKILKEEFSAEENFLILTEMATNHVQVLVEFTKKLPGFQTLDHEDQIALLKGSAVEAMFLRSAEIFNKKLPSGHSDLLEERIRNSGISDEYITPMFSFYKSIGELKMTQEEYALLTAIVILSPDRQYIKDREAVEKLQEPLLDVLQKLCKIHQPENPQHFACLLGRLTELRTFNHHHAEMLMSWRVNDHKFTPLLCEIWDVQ
In short: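 Read-out: beta-lactamase reporter fluorescence with CCF4 substrate in GeneBLAzer FXR-UAS-bla HEK293T cells, after 16 h compound exposure at 37 C. Response scaled between DMSO basal (0%) and chenodeoxycholic acid at 100 uM (100%).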

[12] = target: Nuclear receptor ROR-gamma (Homo sapiens) (UniProt P51449); experiment: qHTS assay for small molecule antagonists of the retinoid-related orphan receptor gamma (ROR-gamma) signaling pathway (AID 651802; active = well fitted curve in the direction sought with a large enough effect; an effect the other way counts as inactive or inconclusive;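 also: luciferase reporter luminescence driven by ROR response element; series mostly up to about 92 µM; % is scaled to controls: 0 for no effect and ±100 for the full control effect; nearly all actives have a fitted effect of over 60% in size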)
In short: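 CHO cells with TET-inducible ROR-gamma and RORE-luciferase reporter, dosed then doxycycline-induced. After 16 h at 37C, One-Glo luminescence read; decreased signal indicates antagonism.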

[13] = target: Arylsulfatase A (Homo sapiens) (UniProt P15289); experiment: qHTS screen for enhancers of Arylsulfatase A (ASA1): LOPAC Validation Assay (AID 720538; active = well fitted curve in the direction sought with a large enough effect; an effect the other way counts as inactive or inconclusive)
Sequence of Arylsulfatase A (Homo sapiens) (P15289 whole entry, looked up): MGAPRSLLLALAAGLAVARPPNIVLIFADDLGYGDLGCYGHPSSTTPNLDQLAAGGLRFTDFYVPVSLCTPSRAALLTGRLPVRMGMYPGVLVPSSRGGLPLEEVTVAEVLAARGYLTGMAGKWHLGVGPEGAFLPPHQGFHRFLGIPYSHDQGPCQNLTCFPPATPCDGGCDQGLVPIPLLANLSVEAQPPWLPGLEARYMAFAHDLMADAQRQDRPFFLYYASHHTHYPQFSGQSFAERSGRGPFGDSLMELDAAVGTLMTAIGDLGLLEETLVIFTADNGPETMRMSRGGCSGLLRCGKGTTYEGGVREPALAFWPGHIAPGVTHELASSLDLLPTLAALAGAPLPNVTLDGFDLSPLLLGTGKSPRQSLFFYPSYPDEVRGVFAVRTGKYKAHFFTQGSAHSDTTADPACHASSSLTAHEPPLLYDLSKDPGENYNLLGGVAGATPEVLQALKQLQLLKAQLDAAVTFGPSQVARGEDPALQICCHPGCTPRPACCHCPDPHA
In short: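 SV40-transformed skin fibroblasts from an MLD patient (ASA-I179S) were treated with compounds for 48h at 37 degree C, then lysed with 0.5mM pNCS final substrate for 14h at room temperature; NaOH stop, fluorescence read (Ex=525 nm; Em=598 nm).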

[14] = qHTS Assay for Identifying Gametocytocidal Compounds (AID 743244; active = well fitted curve in the direction sought with a large enough effect; an effect the other way counts as inactive or inconclusive;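 also: % is scaled to controls: 0 for no effect and ±100 for the full control effect; actives lower the fluorescent signal which means gametocytes are killed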); settings: P. falciparum 3D7 stage III-V gametocytes, alamarBlue, 72 h; max response: hits give low values
In short: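 3D7 gametocytes, stages III–V, 20,000/well; cpd 72 h, 37 °C/5% CO2; + alamarBlue 24 h; fluor. Ex 525/Em 598.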

[15] = target: Peroxisome proliferator-activated receptor delta (Homo sapiens) (UniProt Q03181); experiment: qHTS assay for small molecule agonists of peroxisome proliferator-activated receptor delta signaling (AID 588534);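 also: 0% = DMSO basal wells and 100% = positive control agonist at 10 µM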
Sequence of Peroxisome proliferator-activated receptor delta (Homo sapiens) (Q03181 whole entry, looked up): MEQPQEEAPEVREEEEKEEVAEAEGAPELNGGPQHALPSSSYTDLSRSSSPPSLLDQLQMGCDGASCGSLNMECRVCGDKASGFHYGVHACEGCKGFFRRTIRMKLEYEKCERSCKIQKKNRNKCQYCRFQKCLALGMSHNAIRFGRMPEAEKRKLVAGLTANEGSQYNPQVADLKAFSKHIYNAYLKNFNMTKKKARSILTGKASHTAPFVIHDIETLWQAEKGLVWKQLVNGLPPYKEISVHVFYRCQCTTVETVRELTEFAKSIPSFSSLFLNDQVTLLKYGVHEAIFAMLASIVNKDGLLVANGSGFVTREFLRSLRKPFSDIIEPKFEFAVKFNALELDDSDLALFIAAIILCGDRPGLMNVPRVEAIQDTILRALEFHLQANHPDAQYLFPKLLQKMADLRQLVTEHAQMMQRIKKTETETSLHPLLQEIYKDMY
In short: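 Cells carrying a PPAR-delta beta-lactamase reporter were treated with compounds for 18 h at 37 °C in agonist mode. CCF4 fluorescence was read after 2 h; EC50 and efficacy from Hill fits.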

[16] = target: Cytochrome P450 3A4 (Homo sapiens) (UniProt P08684); experiment: qHTS Assay for Activators of Cytochrome P450 3A4 (AID 885; active = well fitted curve in the direction sought with a large enough effect; an effect the other way counts as inactive or inconclusive; also: nearly all actives have a fitted effect of over 65% in size)
Sequence of Cytochrome P450 3A4 (Homo sapiens) (P08684 whole entry, looked up): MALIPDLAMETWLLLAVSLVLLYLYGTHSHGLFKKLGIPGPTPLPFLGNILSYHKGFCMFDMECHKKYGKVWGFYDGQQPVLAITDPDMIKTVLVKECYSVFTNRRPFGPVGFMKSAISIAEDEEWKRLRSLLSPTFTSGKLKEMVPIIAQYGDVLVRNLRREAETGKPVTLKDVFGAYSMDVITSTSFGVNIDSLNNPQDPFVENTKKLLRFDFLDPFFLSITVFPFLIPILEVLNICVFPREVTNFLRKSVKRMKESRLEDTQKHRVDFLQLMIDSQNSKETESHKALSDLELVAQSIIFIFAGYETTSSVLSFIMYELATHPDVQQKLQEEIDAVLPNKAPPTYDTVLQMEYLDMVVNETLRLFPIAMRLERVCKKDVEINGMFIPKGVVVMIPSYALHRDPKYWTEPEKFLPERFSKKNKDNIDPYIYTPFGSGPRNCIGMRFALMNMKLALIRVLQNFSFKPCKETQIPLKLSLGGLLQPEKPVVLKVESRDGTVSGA
In short: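 Steps: enzyme/substrate mix dispensed; compound added, 10 min RT; NADPH regeneration solution added, 60 min RT; luciferin detection buffer stops reaction; 20 min later luminescence measured.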

O=C(O)C1=CCNCC1
inactive: outcome [1] | Potency [2] | outcome [3] | Potency [4] | Potency [5] | Potency [6] | Potency [7]

N=C(N)c1ccccc1
inactive: outcome [1] | outcome [8] | Potency [2] | outcome [3] | Potency [9] | Potency [4] | Potency [5] | Potency [6] | Potency [7]

NCCCCCCCCCCN
inactive: outcome [1] | Potency [2] | outcome [3] | Potency [4] | Potency [5] | Potency [6] | Potency [7]

CCCC[C@@]1(C2CCCC2)Cc2cc(OCC(=O)O)c(Cl)c(Cl)c2C1=O
inactive: Potency [2] | outcome [3] | Potency [4] | Potency [5] | Potency [6] | Potency [7]

O=C1C2C=CC=CC2=NC(=S)N1CCN1CCC(=C(c2ccc(F)cc2)c2ccc(F)cc2)CC1 (stereo not given)
inactive: Potency [2] | outcome [3] | Potency [4] | Potency [5] | Potency [6] | Potency [7]

C[C@H](O)C(=O)C1=Nc2c(nc(N)[nH]c2=O)NC1
inactive: outcome [1] | Potency [2] | outcome [3] | Potency [4] | Potency [5] | Potency [6] | Potency [7]

NC(CCCP(=O)(O)O)C(=O)O (stereo not given)
inactive: Potency [2] | outcome [3] | Potency [10] | Potency [4] | Potency [5] | Potency [6] | Potency [7]

NC(=O)c1ccccc1
inactive: outcome [1] | outcome [8] | Potency [2] | outcome [3] | activation [11] 0.288% | Potency [4] | Potency [5] | Potency [6] | Potency [7]

CCCc1c(OCCCOc2ccc(OCC(=O)O)cc2)ccc(C(C)=O)c1O
inactive: outcome [1] | outcome [8] | Potency [2] | outcome [3] | activation [11] 3% | Potency [4] | Potency [5] | Potency [6] | Potency [7]

COC(=O)C(C)(N)Cc1ccc(O)cc1 (stereo not given)
inactive: Potency [2] | outcome [3] | Potency [4] | Potency [5] | Potency [6] | Potency [7]

CCCCCCCCCC(=O)NC(CN1CCOCC1)[C@H](O)c1ccccc1 (stereo not given in full)
inactive: Potency [2] | outcome [3] | Potency [4] | Potency [5] | Potency [6] | Potency [7]

C[C@@H](NCCc1ccc(O)cc1)[C@@H](O)c1ccc(O)cc1
active: Potency [9] 7.94 µM
inactive: Potency [2] | outcome [3] | Potency [4] | Potency [5] | Potency [6] | Potency [7]

C[N+](C)(C)CC=O
inactive: outcome [1] | Potency [2] | outcome [3] | Potency [4] | Potency [5] | Potency [6] | Potency [7]

O=[N+]([O-])c1cccc2cn[nH]c12
inactive: outcome [1] | Potency [2] | outcome [3] | Potency [4] | Potency [5] | Potency [6] | Potency [7]

CSC(N)=NCCC[C@H](N)C(=O)O
inactive: Potency [2] | outcome [3] | Potency [4] | Potency [5] | Potency [6] | Potency [7]

CC(C)NC[C@H](O)COc1ccc(CC(N)=O)cc1
inactive: Potency [2] | outcome [3] | Potency [4] | Potency [5] | Potency [6] | Potency [7]

CN1CCC[C@H]1c1cccnc1
inactive: Potency [2] | outcome [3] | Potency [12] | Potency [13] | max response [14] 8.91% | Potency [4] | Potency [5] | Potency [6] | Potency [7]

CN(C)CCC(c1ccc(Cl)cc1)c1ccccn1 (stereo not given)
inactive: Potency [2] | outcome [3] | Potency [4] | Potency [5] | Potency [6] | Potency [7]

Cc1ccccc1CNc1ncnc2c1ncn2C1OC(CO)C(O)C1O (stereo not given)
inactive: Potency [2] | outcome [3] | Potency [4] | Potency [5] | Potency [6] | Potency [7]

O=C(N[C@@H](Cc1ccccc1)C(=O)CCl)OCc1ccccc1
inactive: outcome [1] | outcome [3] | Potency [4] | Potency [5] | Potency [6] | Potency [7]
active: Potency [2] 6.31 µM

CC(N)=O
inactive: outcome [1] | Potency [2] | outcome [3] | Potency [4] | Potency [5] | Potency [6] | Potency [7]

C=CCN1CCc2c(cc(O)c(O)c2Cl)C(c2ccccc2)C1 (stereo not given)
inactive: Potency [2] | outcome [3] | Potency [4] | Potency [5] | Potency [6] | Potency [7]

COc1ccc(-c2ccc(N)[n+](CCCC(=O)O)n2)cc1
inactive: outcome [1] | Potency [2] | outcome [3] | Potency [4] | Potency [5] | Potency [6] | Potency [7]

CC(=O)C(C)=O
inactive: outcome [1] | Potency [2] | outcome [3] | activation [11] 0.539% | Potency [15] | Potency [13] | Potency [4] | Potency [5] | Potency [6] | Potency [7]

CC1=C(C(=O)O)N2C(=O)[C@@H](NC(=O)C(N)c3ccccc3)[C@H]2SC1 (stereo not given in full)
inactive: Potency [2] | outcome [3] | Potency [4] | Potency [5] | Potency [6] | Potency [7]

CC1(C)CCC2=C(O1)c1ccccc1C(=O)C2=O
active: Potency [2] 11.2 µM
inactive: Potency [16] | outcome [1] | outcome [8] | outcome [3] | Potency [4] | Potency [5] | Potency [6] | Potency [7]

O=C(OCCN1CCOCC1)C1(c2ccccc2)CCCCC1
inactive: outcome [1] | Potency [2] | outcome [3] | Potency [4] | Potency [5] | Potency [6] | Potency [7]

O=C(O)/C=C/c1ccc(O)c(O)c1
inactive: outcome [1] | outcome [8] | Potency [2] | outcome [3] | Potency [4] | Potency [5] | Potency [6] | Potency [7]
